PubChem BioAssay AID1259421 (Broad Institute, 2018)
“And” between values parts separate entries of the source, which are not always exact repeats. Equal values may be shown once. The whole screen tested about 6,400 compounds, of which about 610 (9.5%) were called active. No stated cut-off is given here; in the data, active means activity change below about -70%; inconclusive means no clear call, values can overlap the other calls; inactive means above that. Shown is part of a subset that was picked to be rich in actives. Some structures have more than one record in an assay (separate samples or runs), and their calls can disagree. *1 amine or outer side, *2 acyl side, *3 side chain or, on linkers, in order; H or OH if unused. Where a SMILES comes first, the peptide text is derived from it. Bridges are numbered along the chain shown (N, C = ends). Roman numbers before positions name the chains, in order. [ ]: non-standard residue; d: D form. The star is where a group is joined. Actinocin(9to1) = Cc1c2oc3c(C)ccc(C(=O)[*:1])c3nc-2c(C(=O)[*:2])c(N)c1=O; NMeV = CN[CH](C(=O)O)C(C)C; Cbz = O=C(OCc1ccccc1)*; Sar = CNCC(=O)O

Test: T. gondii ME49Luc in HeLa cells, luciferase assay, 72 h, no IFN-y (AID 1259421)
Conditions: stronger effect = lower value, concentration not given here

| SMILES | activity change, negative = inhibition |
| --- | --- |
| CN1CCN(c2ccc(OC(F)(F)F)c(Nc3ncc4c(n3)-c3c(c(C(N)=O)nn3CCO)CC4)c2)CC1 | -90.8% (active) |
| O=C(O)c1cc(O)c2c(c1)C(=O)c1cccc(O)c1C2=O | 18.1% (inactive) |
| CCCCC1C(=O)N(c2ccccc2)N(c2ccccc2)C1=O | 10.6% (inactive) and 30.2% (inactive) and 17.8% (inactive) |
| COc1cccc2c1C(=O)c1c(O)c3c(c(O)c1C2=O)C[C@@](O)(C(C)=O)C[C@@H]3O[C@H]1C[C@H](N)[C@H](O)[C@H](C)O1 | -66.8% (inactive) and -6.1% (inactive) and -91.6% (active) |
| Cc1cc(Nc2nc(N[C@@H](C)c3ncc(F)cn3)ncc2Cl)n[nH]1 | 2.85% (inactive) |
| C=CC(=O)Nc1cccc(Nc2nc(Nc3ccc(NC4CN(CCF)C4)cc3OC)ncc2C(F)(F)F)c1 | -9.1% (inactive) |
| CCCCCCCCNC[C@@H](O)[C@H](O)[C@@H](O)[C@@H](O)CO | 17.8% (inactive) |
| CS(=O)(=O)c1ccc(C(=O)Nc2ccc(Cl)c(-c3ccccn3)c2)c(Cl)c1 | 19.4% (inactive) |
| C[C@H]1O[C@@H](O[C@H]2[C@@H](O)C[C@H](O[C@H]3[C@@H](O)C[C@H](O[C@H]4CC[C@]5(C)C6C[C@@H](O)[C@]7(C)[C@@H](C8=CC(=O)OC8)CC[C@]7(O)C6CC[C@@H]5C4)O[C@@H]3C)O[C@@H]2C)C[C@H](O)[C@@H]1O (stereo partly specified) | -76.7% (active) and -101% (active) |
| C(=N\NC1=NCCN1)/c1c2ccccc2c(/C=N/NC2=NCCN2)c2ccccc12 | -58.3% (inactive) |
| OCCOCCN1CCN(Cc2cccc(Oc3ccccc3)c2)CC1 | 8.65% (inactive) |
| C=CC(=O)Nc1cccc(Nc2nc(Nc3ccc(Oc4ccnc(C(=O)NC)c4)cc3)ncc2F)c1 | -38.8% (inactive) |
| CCOC(=O)CSCCC1NC(C(=O)O)CS1 (stereo unspecified) | 6.06% (inactive) and 14% (inactive) |
| CC[C@H](C)[C@@H]([C@@H](CC(=O)N1CCC[C@H]1[C@H](OC)[C@@H](C)C(=O)N[C@@H](Cc1ccccc1)c1nccs1)OC)N(C)C(=O)[C@@H](NC(=O)[C@H](C(C)C)N(C)C)C(C)C | -85.6% (active) |
| O=C1CCC[C@@H]2[C@@H]3CCC[N+]4([O-])CCC[C@H](CN12)[C@@H]34 (stereo partly specified) | -1.57% (inactive) |
| Cc1ccc(S(N)(=O)=O)cc1 | 13.5% (inactive) |
| C[C@H]1CC2C([C@@H](O)C[C@@]3(C)C2CC[C@]3(O)C(=O)COC(=O)CCC(=O)O)[C@@]2(C)C=CC(=O)C=C12 (stereo partly specified) | 5.48% (inactive) and 3.76% (inactive) |
| Nc1ncnc2c1c(-c1cccc(OCc3ccccc3)c1)cn2C1CC(CN2CCC2)C1 (stereo unspecified) | -81.2% (active) |
| CC1CCC(NC(=O)N(CCCl)[NH2+][O-])CC1 (stereo unspecified) | 75.3% (inactive) |
| O=C(O)c1cc2cc(Cl)ccc2[nH]1 | 10.5% (inactive) |
| CO[C@H]1C=CO[C@@]2(C)Oc3c(C)c(O)c4c(O)c(c(/C=N/N5CCN(C6CCCC6)CC5)c(O)c4c3C2=O)NC(=O)/C(C)=C\C=C[C@H](C)[C@H](O)[C@@H](C)[C@@H](O)[C@@H](C)[C@H](OC(C)=O)[C@@H]1C | -5.33% (inactive) |

| SMILES | activity change, negative = inhibition |
| --- | --- |
| C[C@H](CCC(=O)NCC(=O)O)[C@H]1CCC2C3C(C[C@H](O)[C@@]21C)[C@@]1(C)CC[C@@H](O)CC1C[C@H]3O (stereo partly specified) | 3.03% (inactive) |
| Clc1ccc(COC(Cn2ccnc2)c2ccc(Cl)cc2Cl)c(Cl)c1 (stereo unspecified) | -91.6% (active) |
| Cc1[nH]cnc1CN1CCc2c(c3ccccc3n2C)C1=O | 17% (inactive) |
| CC1=CC(=O)C2C(C)(C)CCC[C@]2(C)[C@@]1(O)CCc1ccoc1 (stereo partly specified) | 1.47% (inactive) |
| O=C(Nc1ccccc1)Nc1ccc(-c2ccc(C(=O)[C@@H]3CCC[C@@H]3C(=O)O)cc2)cc1 | 16.1% (inactive) |
| C[C@H]1OC(O)[C@H](O)[C@H](O)[C@H]1O (stereo partly specified) | -0.633% (inactive) |
| CCCCCCCCCCCCCCCC(=O)C1C(=O)OC(CO)C1=O (stereo unspecified) | 6.7% (inactive) |
| N[C@@H](CSCCCO)C(=O)O | 9.56% (inactive) and 5.2% (inactive) |
| CO[C@H]1C=CO[C@@]2(C)Oc3c(C)c(O)c4c(O)c(c5c(nc6cc(C)ccn65)c4c3C2=O)NC(=O)/C(C)=C\C=C/[C@H](C)[C@H](O)[C@@H](C)C(O)[C@@H](C)[C@H](OC(C)=O)[C@@H]1C (stereo partly specified) | 2.45% (inactive) |
| Cc1cc(C)cc(C(=O)N(C)[C@H](Cc2ccc(-c3ccccc3)cc2)C(=O)N[C@@H](Cc2c[nH]c3ccccc23)C(=O)O)c1 | 13% (inactive) |
| Cc1cc(Nc2ccc(NC(=O)c3ccc(Nc4ccnc5ccccc45)cc3)cc2)nc(N)n1 | -89.9% (active) |
| CCOC(=O)[C@@H](CCc1ccccc1)N[C@H](C)C(=O)N1[C@@H]2CCC[C@H]2C[C@H]1C(=O)O | 14.6% (inactive) |
| CC(=O)[C@@]1(O)CCC2C3C[C@H](C)C4=CC(=O)C=CC4(C)[C@@]3(F)[C@@H](O)C[C@@]21C (stereo partly specified) | 10% (inactive) and 7.34% (inactive) |
| C[C@H]1O[C@@H](O[C@H]2[C@@H](O)C[C@H](O[C@H]3[C@@H](O)C[C@H](O[C@H]4CC[C@]5(C)C6CC[C@]7(C)[C@@H](C8=CC(=O)OC8)CC[C@]7(O)C6CC[C@@H]5C4)O[C@@H]3C)O[C@@H]2C)C[C@H](O)[C@@H]1O (stereo partly specified) | -83.2% (active) and -93.3% (active) |
| COc1ccc(CCN(C)CCCOc2ccc(S(=O)(=O)c3c(C(C)C)c4ccccc4n3C)cc2)cc1OC | -76.5% (active) |
| Cc1nc2c(-c3cnc(N)nc3)nc(N3CCOCC3)nc2n1C(C)C | -14% (inactive) |
| O=C(O)c1c(Sc2ccccc2)c2cc(Cl)ccc2n1Cc1ccc(Cl)cc1 | -5.44% (inactive) and 8.39% (inactive) |
| O=C(O)CCC1CCC(c2cc(F)ccc2F)(S(=O)(=O)c2ccc(Cl)cc2)CC1 (stereo unspecified) | 7.06% (inactive) |
| O=C(NOCC1CC1)c1ccc(F)c(F)c1Nc1ccc(I)cc1Cl | 11.9% (inactive) |
| CC1CN(CCCn2c3ccccc3c3ccccc32)CC(C)N1 (stereo unspecified) | -30.6% (inactive) |
| COc1cc(Nc2ncc(F)c(Nc3ccc4c(n3)N(COP(=O)(O)O)C(=O)C(C)(C)O4)n2)cc(OC)c1OC | -77% (active) |

| SMILES | activity change, negative = inhibition |
| --- | --- |
| CN(C)CCCO[C@H]1[C@@H](C(O)CO)OC2OC(C)(C)O[C@@H]21 (stereo partly specified) | 4.68% (inactive) |
| COc1cc(OC)c2ccc(=O)oc2c1 | 1.05% (inactive) |
| C1CCC2(CC1)CCNCC2 | -1.4% (inactive) |
| CCCCCCCCCC(=O)N[C@@H](Cc1c[nH]c2ccccc12)C(=O)N[C@H](CC(N)=O)C(=O)N[C@@H](CC(=O)O)C(=O)N[C@@H]1C(=O)NCC(=O)N[C@@H](CCCN)C(=O)N[C@@H](CC(=O)O)C(=O)N[C@H](C)C(=O)N[C@@H](CC(=O)O)C(=O)NCC(=O)N[C@H](CO)C(=O)N[C@@H]([C@@H](C)CC(=O)O)C(=O)N[C@@H](CC(=O)c2ccccc2N)C(=O)O[C@@H]1C | 5.37% (inactive) |
| Cc1c2oc3c(C)ccc(C(=O)OC(C)C4NC(=O)C(C(C)C)N(C)C(=O)CN(C)C(=O)C5CCCN5C(=O)C(C(C)C)NC4=O)c3nc-2c(C(=O)OC(C)C2NC(=O)C(C(C)C)N(C)C(=O)CN(C)C(=O)C3CCCN3C(=O)C(C(C)C)NC2=O)c(N)c1=O (stereo unspecified) (I: cyclo([Sar][NMeV]TVP) / II: cyclo([Sar][NMeV]TVP); linker I:3-II:3 via Actinocin(9to1); configuration not given here) | -87.1% (active) |
| CCCCOc1ccc(C(=O)CCN2CCCCC2)cc1 | 1.11% (inactive) |
| O=P(O)(O)OC[C@H]1OC(O)[C@H](O)[C@@H](O)[C@@H]1O (stereo partly specified) | 7.08% (inactive) |
| CN(C)CC/C=C1\c2ccccc2Sc2ccc(Cl)cc21 | -58.2% (inactive) |
| COC(=O)c1csc(C(=O)c2c[nH]c3ccccc23)n1 | 5.76% (inactive) |
| NCC(=O)Nc1ccc(-n2nc(C(F)(F)F)cc2-c2ccc3c(ccc4ccccc43)c2)cc1 | -75.5% (active) |
| CC(=O)O[C@]1(C(C)=O)CCC2C3C=C(C)C4=CC(=O)CC[C@]4(C)C3CC[C@@]21C (stereo partly specified) | 9.66% (inactive) |
| CCCCCCCCNC(=O)C(Cc1ccc(OCc2ccncc2)cc1)NC(=O)C1CCC(CN)CC1 (stereo unspecified) | 20.5% (inactive) |
| O=C(NCCc1ccc(O)c(O)c1)C12CC3CC(CC(C3)C1)C2 | 1.2% (inactive) |
| CC(C)C[C@@H](C=O)NC(=O)[C@H](CC(C)C)NC(=O)[C@H](CC(C)C)NC(=O)OCc1ccccc1 (Cbz-Leu-Leu-Leu-aldehyde) | -62.8% (inactive) and -91.5% (active) |
| COc1cc(/C=C(\C#N)C(N)=O)cc(CSc2nc3ccccc3s2)c1O | -5% (inactive) |
| Cc1c2oc3c(C)ccc(C(=O)N[C@@H]4C(=O)N[C@H](C(C)C)C(=O)N5CCC[C@H]5C(=O)N(C)CC(=O)N(C)[C@@H](C(C)C)C(=O)O[C@@H]4C)c3nc-2c(C(=O)N[C@@H]2C(=O)N[C@H](C(C)C)C(=O)N3CCC[C@H]3C(=O)N(C)CC(=O)N(C)[C@@H](C(C)C)C(=O)O[C@@H]2C)c(N)c1=O (I: T[dV]P[Sar][NMeV] / II: T[dV]P[Sar][NMeV]; ester I:1-I:C, II:1-II:C; linker I:N-II:N via Actinocin(9to1)) | -88.5% (active) |
| CC(=O)NC1[C@@H](O)OC(CO)[C@@H](O)[C@H]1O (stereo partly specified) | 16% (inactive) |
| COc1cc(O)ccc1C(C)=O | -6.96% (inactive) |
| NC(CC(F)C(=O)O)C(=O)O (stereo unspecified) | 4.86% (inactive) |
